The record followed here is the OligoGym collection.

Among the targets are TRIM23; TRIL; TRAPPC2; TRIM38; TRMT1; TSC1; TTYH3; TUBA8; TTLL4; TUBAL3; TTLL3.
Common to all, as to assay: pooled miR-30 sensor sort-seq; sequence = guide strand
Holding throughout (conditions): shRNA
Note: reference of the scale not given here.

For the sequence TCAGCTAGAGGAACTCGCCTGT, the sensor-assay potency score (higher = more potent) with TRIM23 came out at 0.453.
TTGCACAGAATGAACTTGTTGA: the sensor-assay potency score (higher = more potent) in the test with TRIL came out at 0.574.
Still for that read-out and setting: under TTGGTTATGAAGTTGCCGCCGA stands -0.156.
TTCAAGTACATGTTGTTCGATA yielded a sensor-assay potency score (higher = more potent) with TRAPPC2 of -0.28.
In turn, TAGAGGAACTCGCCTGTGCTTT returned a sensor-assay potency score (higher = more potent) with TRIM23 of -1.17.
Regarding ATGCACTTGATCGAATAGGAGA, the sensor-assay potency score (higher = more potent) with TRAPPC2 was -1.42.
As for TTCTTGTGCAGGTCTAGGGACT, the sensor-assay potency score (higher = more potent) with TRIL is -1.42.
Regarding AACTTGTTGAAGTCGCATGGGT, the sensor-assay potency score (higher = more potent) with TRIL is -0.301.
TTTTGGTCCAATGTGAACTCGA gave a sensor-assay potency score (higher = more potent) in the test with TRIM23 of 0.0711.
The sequence TTGCAGCTGCTGGTCATCCAGG displayed a sensor-assay potency score (higher = more potent) in the test with TRIL of -1.05.
On to TTTGTTAGCAAAAATCAGGAGC, for which, in the test with TRIM23, the sensor-assay potency score (higher = more potent) was -0.0645.
Sequence ATGAGCTATGAACTGGTTCAGA came in with a sensor-assay potency score (higher = more potent) in the test with TRAPPC2 of -1.51.
Regarding TATCTAAAATTGATGCTCGGAT, the sensor-assay potency score (higher = more potent) in the test with TRIM23 was -0.778.
Consider TATATAAATCATAAACATCAGT, for which the sensor-assay potency score (higher = more potent) with TRAPPC2 was -0.905.
As for TTTTCCGTTAACAACTTTGCAA, the sensor-assay potency score (higher = more potent) in the test with TRIM23 is -0.567.
Regarding TAGGTGAGCACGTCGTGGGGGC, the sensor-assay potency score (higher = more potent) with TRIL is -0.151.
In the test with TRIM23, TTTAACTTAAACAAGATAGTAG came in with a sensor-assay potency score (higher = more potent) of 0.417.
As to TGTCAAATGCACTTGATCGAAT, the sensor-assay potency score (higher = more potent) with TRAPPC2 is -0.613.
Sequence TAAAATTGATGCTCGGATCTGA returned a sensor-assay potency score (higher = more potent) with TRIM23 of 0.781.
Still for that read-out and setting: next, TAGTTTGACAACCTTCTTCCAA: -0.272; TTTCCGTTAACAACTTTGCAAG: -1.22; AACTCTACAATCATCCTGCTGC: 0.546.
TTGTCTTATGTCATGAAGCATA: the sensor-assay potency score (higher = more potent) in the test with TRAPPC2 is -1.65.
TAGTAGTTTTTCCAGCACCATC had a sensor-assay potency score (higher = more potent) with TRIM23 of -1.64.
The same measure, in the same setting: under TAATCTGAGATTTCCTCTGTGA stands 0.349.
In the test with TRIM23, TACATGTTCTGTGTGAGCCATT gave a sensor-assay potency score (higher = more potent) of -1.01.
Turning to TACAGCTCTTCCAGCCGCGAGA, the sensor-assay potency score (higher = more potent) with TRIL was -1.34.
Sequence TGCAACTTCTGTAAACTGCTGC had a sensor-assay potency score (higher = more potent) in the test with TRIM23 of 0.44.
In the test with TRAPPC2, TTTATTCCATCTTCTTGTCTTA gave a sensor-assay potency score (higher = more potent) of -0.31.
Regarding TTGTAGAATGAGTAACTTGAGA, in the test with TRIM23, the sensor-assay potency score (higher = more potent) was -0.898.
Take TAGAAATCGCCCCTGCTGCTGG: the sensor-assay potency score (higher = more potent) in the test with TRIL was -0.425.
On the same count and under the same terms, next, ATGAACTTGTTGAAGTCGCATG: -1.34.
Take TTTCTGTCAAATGCACTTGATC: the sensor-assay potency score (higher = more potent) with TRAPPC2 was -1.44.
For the sequence TCGTTGAACTTGTCCACAGTTT, the sensor-assay potency score (higher = more potent) with TRAPPC2 was -0.427.
For TTGCCGTCTAGATCCAGCCGAT, in the test with TRIL, the sensor-assay potency score (higher = more potent) was -0.561.
The same measure, in the same setting: under TTGTACTGCAGGTCCAGCCGTC stands -0.188.
On to TATTCCATCTTCTTGTCTTATG, for which the sensor-assay potency score (higher = more potent) in the test with TRAPPC2 is -1.41.
Regarding TACAACAAACACAACAGCTTGA, the sensor-assay potency score (higher = more potent) in the test with TRIM23 is 0.537.
In the test with TRIL, TTGACTAGACTCTCCAGGCCCT displayed a sensor-assay potency score (higher = more potent) of -0.105.
Regarding TACTGAATGCTTGTGACCCTGG, the sensor-assay potency score (higher = more potent) with TRIM23 is 0.0097.
With TATAAAAGGATACAACTCCGGC, the sensor-assay potency score (higher = more potent) with TRIM38 was -0.57.
As to TTCACATCGAAGTAAAGCTTGG, in the test with TRIM38, the sensor-assay potency score (higher = more potent) is -0.536.
Regarding TTGAGCTGGACATTCCGGCGTA, the sensor-assay potency score (higher = more potent) in the test with TRMT1 was 0.567.
On the same count and under the same terms, under TAGAAGTCAGCGCTGATGCTGA stands -0.13.
In the case of TAGAGTGACAGAACCTTTGCTG, the sensor-assay potency score (higher = more potent) with TSC1 was 0.691.
In the test with TTYH3, TAGCAGAAGCCGGTCAGCGCTT returned a sensor-assay potency score (higher = more potent) of -0.823.
For the sequence TCGCACTTCACCATCTGGCTGT, the sensor-assay potency score (higher = more potent) with TUBA8 was -0.0578.
On to TTTCTTCTTCAAACGAATCAGT, for which the sensor-assay potency score (higher = more potent) with TUBA8 is -0.469.
Regarding TTGATCACAGGTAACGTCTGGG, in the test with TTLL4, the sensor-assay potency score (higher = more potent) was found to be 0.356.
TTCAATTAGGTCTACATTCAAG displayed a sensor-assay potency score (higher = more potent) with TUBAL3 of -1.3.
As for TAGTCGGTGTCCTCGGGCCGGA, the sensor-assay potency score (higher = more potent) in the test with TTYH3 is -1.53.
Turning to TCGCACATACATCTTGAGCAGG, the sensor-assay potency score (higher = more potent) with TTLL4 is -1.1.
TTGACCTTCCGACAGGTGCTAG: the sensor-assay potency score (higher = more potent) with TTLL3 is -0.947.
Sequence TGTATCTTCAGTCTCAGCCTGA returned a sensor-assay potency score (higher = more potent) with TTLL4 of 0.277.
Turning to ATTGTTGGCAGCATCCTCCTTT, the sensor-assay potency score (higher = more potent) in the test with TUBAL3 was 0.0651.
Regarding TTTCTTGCCATAATCCAGGGAG, the sensor-assay potency score (higher = more potent) in the test with TUBA8 is -0.376.
On the same count and under the same terms, next, TTGAGGTTGGTATAGGTAGGGC: -0.964.
As for TTTTGCTGCCAGGTGTGCGGGA, the sensor-assay potency score (higher = more potent) with TTYH3 was -0.687.
Sequence TTGAGGACACAATCTGACTGAT had a sensor-assay potency score (higher = more potent) with TUBA8 of -0.409.
Still for that read-out and setting: under AATAGCGACATTCACATCCTTG stands -0.744.
ATGATGACACACCAGGCCGTGC had a sensor-assay potency score (higher = more potent) in the test with TTYH3 of -1.46.
Turning to TTTTTATTGACACTGTAGTTGG, in the test with TTLL4, the sensor-assay potency score (higher = more potent) was -0.76.
In the test with TTYH3, TATTTGGCTCTCATGCTGGAGG registered a sensor-assay potency score (higher = more potent) of -0.854.
TTCTTCTGTATCTTCAGTCTCA registered a sensor-assay potency score (higher = more potent) with TTLL4 of 0.119.
TGATCTTGCTAGCTTGAGCATC returned a sensor-assay potency score (higher = more potent) in the test with TUBA8 of -1.14.
In the case of TCATCATCGTTGATCTTGCTAG, the sensor-assay potency score (higher = more potent) in the test with TUBA8 was -0.473.
TTTGACAACAACATCCTTTATC: the sensor-assay potency score (higher = more potent) in the test with TTLL4 was -1.2.
Take TTCAGCACCTCCTGGACGCGGA: the sensor-assay potency score (higher = more potent) with TTYH3 is -0.58.
TAGTTTTGACAACAACATCCTT yielded a sensor-assay potency score (higher = more potent) in the test with TTLL4 of -0.466.
On the same count and under the same terms, under AGTTTTGACAACAACATCCTTT stands -0.763.
In the test with TUBA8, ATTGAGGACACAATCTGACTGA yielded a sensor-assay potency score (higher = more potent) of 0.101.
Regarding TTGGCTCTCATGCTGGAGGTGT, the sensor-assay potency score (higher = more potent) in the test with TTYH3 is -0.0842.
Same read-out and setting: under TTGCCGTAGAATCCCACTGCGA stands -1.44.
On the same count and under the same terms, under TTGCACGTAGTCCAGATGCAGG stands -1.46.
TTTATTGACACTGTAGTTGGTC came in with a sensor-assay potency score (higher = more potent) with TTLL4 of 0.947.
On the same count and under the same terms, under TTGAGTATCACGTCATCCTTTG stands -0.629.
Sequence TCGAACTTGTGGTCGAGGCGGG registered a sensor-assay potency score (higher = more potent) in the test with TUBA8 of -0.697.
The sequence TAGAATCCCACTGCGATGCCGG showed a sensor-assay potency score (higher = more potent) with TTYH3 of -0.487.
Turning to AAGCTCAGCCACGACATCCTGC, the sensor-assay potency score (higher = more potent) in the test with TTYH3 is -0.514.
In the case of TTTGTCAGCAGAGACGATGGGG, in the test with TUBAL3, the sensor-assay potency score (higher = more potent) worked out at 0.442.
In turn, TACATGAGGTCGAACTTGTGGT came in with a sensor-assay potency score (higher = more potent) with TUBA8 of -0.814.
Consider TTGCTAGTCTCTGATTTGCTGA, for which the sensor-assay potency score (higher = more potent) with TTLL4 was -0.807.
Sequence TTGATCTTGCTAGCTTGAGCAT returned a sensor-assay potency score (higher = more potent) in the test with TUBA8 of -0.893.
In the test with TTYH3, TAGCCCAGCCACCTGTACCAGT gave a sensor-assay potency score (higher = more potent) of -1.16.
